# The whole screen tested about 140,000 compounds, of which about 4,300 (3.1%) were called active. Inconclusive results (about 21%) are left out. This is one part of a sample in which actives are shown more often than they occur.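 The calls were made as follows: active = readout at or below -70, meaning at least 70% loss of cells showing the perinucleolar compartment, a nuclear body marking cancer cells; inconclusive = readout between -30 and a set limit; inactive = the rest.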
# Test: High Content Assay for Compounds that inhibit the Assembly of the Perinucleolar Compartment;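 also: plate controls were DMSO wells for no effect and camptothecin positive control wells for full effect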
# Settings: PC3M PTB-GFP, PNC prevalence imaging, 16 h; at 10 µM; stronger effect = lower value
# Method in brief: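 PC3M cells stably expressing PTB-GFP, 750–1000 cells/well, treated 16 h at 37 °C with compound (23 nl of library stock), in duplicate. After paraformaldehyde fixation and Hoechst stain, imaged at 20x; PNC prevalence scored by image analysis.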
row,SMILES,"activity change (PNC), negative = inhibition"
1,CCC1CCCCN1C(=S)Nc1ccc(C(C)=O)cc1 (stereo unspecified),83.7% (inactive)
2,O=C(NC1CCCC1)C(NS(=O)(=O)c1ccc(Br)s1)c1ccccc1 (stereo unspecified),48.1% (inactive)
3,Cc1ccc(/C(N)=N/OC(=O)COc2ccc(Cl)c(C)c2)cc1,48.8% (inactive)
4,Cc1cccc2cc(CN(C(=O)c3cccs3)c3ccccc3)c(=O)[nH]c12,29.9% (inactive)
5,Cc1ccc(C(C)(C)C)c(OCCCCN2CCCC2)c1,-12.5% (inactive)
6,COc1cccc(/C=N/NC(=O)c2cccc([N+](=O)[O-])c2)c1OS(=O)(=O)c1ccc(C)cc1,20.7% (inactive)
7,O=C(Nc1ccc2c(c1)OCO2)c1ccc(N2C(=O)c3ccccc3C2=O)cc1,-11% (inactive)
8,CC(C)(C)C1CCC(=NNC(=O)c2ccc(Br)o2)CC1 (stereo unspecified),30.8% (inactive)
9,N#C/C(C(=O)N1CCOCC1)=C1/SC(Cc2ccc(F)cc2)C(=O)N1c1ccccc1 (stereo unspecified),2.9% (inactive)
10,COc1ccc2[nH]c(=O)c(CN(Cc3nnnn3CCc3ccccc3)CC3CCCO3)cc2c1 (stereo unspecified),-7.29% (inactive)
11,O=C(NC1=NCCS1)[C@H](Cc1ccccc1)N1C(=O)c2ccccc2C1=O,5.11% (inactive)
12,COc1ccc(C(=O)N2CC3(C)CC2CC(C)(C)C3)cc1OC (stereo unspecified),-104% (active)
13,CCCCNc1nc2c(c(=O)[nH]c(=O)n2C)n1CCOc1ccccc1,44.9% (inactive)
14,COc1ccc(-c2c(C(C)=O)c(C)nc3sc4c(=O)n(-c5ccc(C)cc5)nnc4c23)cc1,-106% (active)
15,COC(=O)c1ccc(CSc2nc3ccccc3c(=O)n2-c2cccc(OC)c2)o1,7.85% (inactive)
16,CC(=O)N/C(=C/c1ccc(OC(F)F)cc1)C(=O)O,-25.2% (inactive)
17,COC(=O)/C(C#N)=C/c1occc1C,11.3% (inactive)
18,CCCCOC(=O)c1[nH]c(C)c(C(=O)OC)c1C,-88.2% (active)
19,COc1cccc(NC(=S)NCc2ccco2)c1,14.5% (inactive)
20,O=c1c2ccccc2c(-c2ccc(F)cc2)nn1-c1ccc(C(F)(F)F)cc1,-1% (inactive)
21,CCn1nc(C(=O)OCC(=O)N2c3ccccc3CC2C)c2ccccc2c1=O (stereo unspecified),-8.81% (inactive)
22,NNC(=O)c1ccc(Cl)cc1Cl,5.71% (inactive)
23,CC(NC(=S)Nc1ccc(S(N)(=O)=O)cc1)c1ccc2c(c1)OCO2 (stereo unspecified),-20.3% (inactive)

row,SMILES,"activity change (PNC), negative = inhibition"
1,O=C1NC(c2ccccc2)CCC1(Cl)Cl (stereo unspecified),-7.09% (inactive)
2,CCOc1ccc2nc(C(=O)N3CCCC(C)C3)sc2c1 (stereo unspecified),6.06% (inactive)
3,Cc1cc(Nc2ccccc2)n(C(=O)c2ccc(N)cc2)n1,-86.2% (active)
4,Cc1ccc(SCC(=O)Nc2ccc3c(c2)OCCO3)cc1,36.7% (inactive)
5,COc1ccc(C(=O)O/N=C(\N)Cc2ccc(Cl)cc2Cl)cc1OC,-26.7% (inactive)
6,Cc1cc(C(=O)Nc2c(C)nn(Cc3ccccc3)c2C)on1,36% (inactive)
7,COc1cc2c(cc1OC)CN(C(=O)c1ccc(S(=O)(=O)N3CCCCCC3)cc1)CC2,-8.24% (inactive)
8,O=C(CC(=O)N/N=C\c1cccc(Cl)c1Cl)NCc1ccccc1,44.3% (inactive)
9,CC(CNc1ccc([N+](=O)[O-])cc1)NC(=O)c1ccccc1Br (stereo unspecified),3.05% (inactive)
10,Cc1nc(CNS(=O)(=O)c2ccc(Oc3ccccc3)cc2)cs1,-83.2% (active)
11,CCC(NC(=O)c1ccccc1NC(=O)c1ccccc1)C(=O)NNC(=O)CSc1nc2ccccc2o1 (stereo unspecified),-4.05% (inactive)
12,CC(C)C[C@H](NC(=O)Nc1cccc(C(F)(F)F)c1)C(=O)O,-100% (active)
13,COc1ccc(/C=C/C(=O)OCC(=O)Nc2cccc(Oc3ccccc3)c2)c(OC)c1,25.2% (inactive)
14,COc1ccc(C(CCNCc2ccccc2F)c2ccc(F)cc2)cc1 (stereo unspecified),-83.9% (active)
15,Cc1cnc(NC(=O)CSc2nnc(-c3ccc(Cl)cc3Cl)n2N)s1,-100% (active)
16,COC(=O)Cc1csc(/N=C/c2c(O)n(-c3cccc(C(F)(F)F)c3)c(=O)c3ccccc23)n1,-11.4% (inactive)
17,COc1cccc(NC(=O)CC(c2ccc(OC(C)C)cc2)c2ccccc2OC)c1 (stereo unspecified),21% (inactive)
18,CCOc1cccc(NC(=O)CC#N)c1,-1.74% (inactive)
19,CCCCN(CC)C(=O)c1ccc2c(c1)OCO2,21.9% (inactive)
20,Cc1cccc(CC(=O)Nc2c3c(nn2-c2cccc(Cl)c2)CS(=O)C3)c1 (stereo unspecified),-2.34% (inactive)
21,Cc1ccc(C(=O)COC(=O)CCCC(=O)NC2CCCCC2)cc1[N+](=O)[O-],17% (inactive)
22,CN(C)CCNC(=O)Nc1cccc(Cl)c1Cl,17.8% (inactive)
23,COCCOC(=O)C1=C(C)NC(=O)CC1c1cc2c(cc1Br)OCO2 (stereo unspecified),63.3% (inactive)

# Reference: PubChem BioAssay AID2417 (National Center for Advancing Translational Sciences (NCATS), 2010)
